Source: PubChem
PAFAH2 inh = PAFAH2 enzyme inhibitors, primary screen, biochemical, fluorescence polarization, human. recombinant PAFAH2, FP-rhodamine activity probe. inhibition, % at 3.39 µM. 340,000 compounds, 0.99% hits. AID 492956, 2010;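 active means inhibition above the mean over all tested compounds plus 3 SD, cut at about 30% in these data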;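 further: inhibitors block probe labeling of enzyme so polarization drops; 0% = enzyme with DMSO and 100% = wells lacking PAFAH2 protein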
LYPLA2 inh = LYPLA2 inhibitors, primary screen, counter-screen for PME1 inhibitor project, biochemical, fluorescence polarization, FP-Rh probe ABPP. recombinant LYPLA2. inhibition, % at 5.9 µM. 320,000 compounds, 0.38% hits. AID 2177, 2009;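 active means inhibition above the screen-wide mean plus 3 SD, limit set per campaign, cut at about 26% in these data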;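 further: 0% = LYPLA2 with DMSO and 100% = wells lacking LYPLA2 enzyme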
LYPLA1 inh = LYPLA1 inhibitors, primary screen, counter-screen for PME1 inhibitor project, biochemical, fluorescence polarization, FP-Rh probe ABPP; Acyl-protein thioesterase 1 (Homo sapiens), O75608; recombinant LYPLA1; inhibition, % at 5.9 µM; 320,000 compounds, 0.16% hits;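 active means inhibition above the mean of all tested compounds plus 3 SD, set per campaign, cut at about 14% in these data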;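 further: inhibitors block serine hydrolase probe labeling of LYPLA1 so polarization falls; 0% = enzyme with DMSO and 100% = wells lacking LYPLA1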
Target sequence (O75608 whole entry, looked up): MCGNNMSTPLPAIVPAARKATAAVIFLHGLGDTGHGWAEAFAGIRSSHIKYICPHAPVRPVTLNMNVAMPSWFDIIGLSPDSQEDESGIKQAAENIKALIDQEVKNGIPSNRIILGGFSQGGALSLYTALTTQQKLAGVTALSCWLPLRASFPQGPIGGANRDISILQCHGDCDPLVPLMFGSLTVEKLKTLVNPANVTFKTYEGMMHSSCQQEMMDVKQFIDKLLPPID
pPAFAH FP inh = pPAFAH enzyme inhibitors, primary screen, biochemical, fluorescence polarization, human; recombinant pPAFAH, FP-rhodamine probe fluorescence polarization; inhibition, % at 3.39 µM; 330,000 compounds, 1.5% hits; AID 463082, 2010;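 active means inhibition above the mean inhibition across the screen plus 3 SD, cut at about 25% in these data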;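 further: inhibitors block binding of the rhodamine activity-based probe so polarization drops; 0% = enzyme with DMSO and 100% = wells lacking pPAFAH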
PAFAH1B2 FP inh = PAFAH1B2 enzyme inhibitors, primary screen, biochemical, fluorescence polarization, human; recombinant PAFAH1B2, FP-rhodamine activity probe; 340,000 compounds, 1.2% hits; inhibition, % at 3.39 µM; Platelet-activating factor acetylhydrolase IB subunit alpha2 (Homo sapiens), P68402;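 active means inhibition above the mean of all tested compounds plus 3 SD, cut at about 24% in these data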;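 further: 0% = enzyme with DMSO and 100% = wells lacking PAFAH1B2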
Target sequence (P68402 whole entry, looked up): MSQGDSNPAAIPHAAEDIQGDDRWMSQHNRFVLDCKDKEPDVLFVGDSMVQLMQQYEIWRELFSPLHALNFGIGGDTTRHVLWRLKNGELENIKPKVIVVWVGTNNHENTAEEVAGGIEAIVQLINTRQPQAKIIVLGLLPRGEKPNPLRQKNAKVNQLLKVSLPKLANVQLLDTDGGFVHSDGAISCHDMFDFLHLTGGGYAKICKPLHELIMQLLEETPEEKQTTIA
PAFAH1B3 inh = PAFAH1B3 enzyme inhibitors, primary screen, biochemical, fluorescence polarization, human | recombinant PAFAH1B3, FP-rhodamine probe | inhibition, % at 3.39 µM | 340,000 compounds, 0.28% hits | AID 492972, 2010;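 active means inhibition above the screen-wide average of all tested compounds plus 3 SD, cut at about 25% in these data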;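 further: 0% = enzyme with DMSO only and 100% = wells lacking PAFAH1B3 protein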
PAFAH2 FP conf = PAFAH2 enzyme inhibitors, confirmation, biochemical, fluorescence polarization, human; shares compounds with PAFAH2 inh; recombinant PAFAH2, FP-rhodamine activity probe; inhibition, % at 3.39 µM; 2,300 compounds, 65% hits;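 active means mean inhibition over three repeats above a set limit taken from the earlier primary screen, cut at about 30% in these data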;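 further: inhibitor blocks binding of rhodamine activity probe so polarization falls; 0% = enzyme with DMSO and 100% = wells lacking PAFAH2 protein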
Active calls of the source: *; . = no result given. Only some compounds are listed: those with a hit (about 2.9% of all), similar ones and a draw of the others.

SMILES	PAFAH2 inh	LYPLA2 inh	LYPLA1 inh	pPAFAH FP inh	PAFAH1B2 FP inh	PAFAH1B3 inh	PAFAH2 FP conf
Cc1cc(C(=O)NNC(=O)CCCOc2ccccc2)c(C)o1	3	3	3	-3	7	4	.
CCOC(=O)C(Cc1ccccc1)C(=O)Nc1nccs1 (stereo unspecified)	7	5	4	6	-3	-4	.
Cc1ccc(C(=O)Nc2ccc3c(c2)C(=O)N(CC2CCCO2)C3=O)cc1 (stereo unspecified)	-2	-3	-1	-1	-3	-3	.
C=CCSC1=N/C(=C\c2cc(OCC)c(OC(C)=O)c([N+](=O)[O-])c2)C(=O)S1	60*	6	9	10	15	8	65*
COc1cc(N)c(Cl)cc1C(=O)OCC(=O)N1CCc2ccccc21	33*	5	-4	2	3	0	18
CC(C)CCN1C(=O)c2ccc(C(=O)Nc3ccccc3C(=O)O)cc2C1=O	40*	.	.	.	2	1	20
O=C(NC(=S)NNC(=O)c1ccccc1O)c1ccc([N+](=O)[O-])cc1	32*	8	-3	15	0	17	11
CN1CCN(C2=C(Cl)C(=O)N(C3CCCCC3)C2=O)CC1	0	9	8	4	3	4	.
O=C(CCCCCCCCN1C(=O)c2ccccc2C1=O)N1CCOCC1	.	3	-1	-1	.	.	.
CCC(CC)NC(=O)COC(=O)c1cc(Br)ccc1Cl	33*	-2	-2	6	3	0	26
CC1=NN(c2nc3ccccc3[nH]2)C(=O)/C1=C/N(C)C	1	1	0	1	2	1	.
CN(C)S(=O)(=O)c1cccc(NC(=O)COC(=O)c2cccn2C)c1	36*	4	4	6	5	-1	22
Cc1cc(C(=O)OCC(=O)Nc2cccc(S(=O)(=O)N(C)C)c2)c(C)o1	45*	-3	-3	1	1	-4	34*
Clc1ccc(-c2csc3ncnc(NCCN4CCOCC4)c23)cc1	4	4	6	-2	1	2	.
O=c1[nH]nc(CNc2ccc(OC(F)(F)F)cc2)c2ccccc12	-2	0	1	3	1	3	.
O=C(COC(=O)c1cccs1)Nc1ccccc1C(F)(F)F	77*	10	2	14	-6	-2	54*
Cc1cccc(/C(N)=N/OC(=O)c2cccs2)c1	45*	10	2	4	4	-2	30*
COc1cc(/C=N/NC(=O)CNC(=O)c2ccco2)ccc1O	-3	1	1	4	5	12	.
Cc1ccc(C(=O)O/N=C(/c2nonc2N)N(C)C)cc1	51*	6	1	21	0	8	41*
O=C(COC(=O)C1=COCCO1)Nc1cc(Cl)c(Cl)cc1Cl	38*	.	.	2	1	2	33*
COc1ccccc1C/C(N)=N/OC(=O)/C=C/c1ccccc1	69*	-1	-4	3	-1	13	72*
CCC(C)c1ccc(NC(=O)COC(=O)C2=COCCO2)cc1 (stereo unspecified)	69*	4	-2	2	3	-3	58*
COc1cccc(-c2cc(C(F)(F)F)c3c(N)c(C#N)sc3n2)c1	.	-1	-3	-1	.	.	.
Nc1ccc(C(=O)OCCCc2nc3ccccc3[nH]2)cc1	19	0	1	4	-6	3	.
Cc1ccc(NC(=O)COC(=O)c2sccc2C)cc1S(=O)(=O)N1CCOCC1	81*	-4	-2	1	-3	4	72*
SMILES	PAFAH2 inh	LYPLA2 inh	LYPLA1 inh	pPAFAH FP inh	PAFAH1B2 FP inh	PAFAH1B3 inh	PAFAH2 FP conf
COC(=O)C1CSC(C(=O)OC)N1C(=O)Nc1ccc(Cl)cc1 (stereo unspecified)	-1	1	4	1	-5	7	.
O=C(Cn1cnc2ccccc2c1=O)NCC(=O)N1CCN(c2ccccn2)CC1	-5	5	2	1	4	8	.
O=C(CNC(=S)N(CCCN1CCOCC1)Cc1cccs1)NCc1ccc(Cl)cc1	48*	-5	-3	4	7	0	37*
CC(C)c1cccc(C(C)C)c1NC(=O)COC(=O)C1=COCCO1	68*	-2	-3	-1	6	6	57*
C=CCn1cnc2c(nnn2-c2ccc(C)c(Cl)c2)c1=O	-7	0	0	6	0	3	.
CCn1c(=O)c(C(=O)Nc2ccsc2C(=O)OC)c(O)c2ccccc21	.	-6	-3	13	.	.	.
CCn1c2ccccc2c2cc(NC(=O)c3coc(=O)c(Br)c3)ccc21	.	3	-1	10	.	.	.
COc1ccc(/C=C/C(=O)OCC(=O)NCCc2ccccc2)c(OC)c1	76*	.	.	17	-2	5	60*
CCOc1cccc(Nc2cc3n(c(=O)n2)CCc2cc(OC)c(OC)cc2-3)c1	4	-2	-1	0	3	-8	.
COc1ccc(C(=O)NCC(=O)OCC(=O)Nc2cc(OC)ccc2OC)cc1	-5	0	0	0	3	7	.
Cc1cnc(C(=O)OC(C)C(=O)Nc2ccc3c(c2)OCCO3)cn1 (stereo unspecified)	5	-4	-3	-3	-5	0	.
CCN(CC(=O)Nc1ccc2c(c1)OCCO2)C(=O)CN1C(=O)NC(C)(c2ccc(C)cc2)C1=O (stereo unspecified)	-7	4	-1	2	8	-1	.
COc1cc(/C=N/NS(=O)(=O)c2ccc(C)c([N+](=O)[O-])c2)cc([N+](=O)[O-])c1O	4	7	3	4	5	1	.
COc1ccccc1C/C(N)=N/OC(=O)c1cccs1	81*	-3	-5	12	-2	4	75*
Cc1cccc(C(=O)OC(C)C(=O)Nc2ccc(S(=O)(=O)N3CCCC3)cc2)c1O (stereo unspecified)	-2	-13	-13	-5	5	-1	.
O=c1c2ccccc2nc(COc2ccccc2)n1/N=C/c1ccc(O)c(O)c1	30*	-6	-10	22	4	11	24
Cc1nc2sc3c(c2c(=O)o1)CCC3	60*	8	0	-7	8	4	50*
O=C(NC1CCCC1)C1CCC(CNS(=O)(=O)c2cccs2)CC1 (stereo unspecified)	5	3	-2	5	4	2	.
